From PubChem BioAssay (NCATS)
Results filed as inconclusive are left out. Calls of active or inactive are those of the source. Calls follow the shape of the dose curve; as a rule, active = well fitted curve in the direction sought with a large enough effect; inconclusive = small, poorly fitted or top-dose-only effect, or another doubt; inactive = no such curve, though single readings can be large; an effect the other way counts as inactive or inconclusive.

Tests used:
[1] = Counterscreen for APE1 Inhibitors: Fluorescent Dye Displacement Validation Assay (AID 1707)
How it was run: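 Thiazole Orange displacement from dsDNA: 250 nM ThO with 50 nM TAMRA-labelled abasic-site (tetrahydrofuran) duplex in 50 mM Tris-HCl pH7.5, 50mM NaCl, 2 mM MgCl2, 0.01% Tween-20. Loss of endpoint fluorescence (ex 480 nm, em 540 nm) flags DNA binders.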

[2] = target: Endonuclease 4 (Escherichia coli (strain K12)) (UniProt P0A6C1); experiment: Counterscreen for APE1 Inhibitors: qHTS Validation Assay for Inhibitors of Endonuclease IV (AID 1708)
How it was run: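 2 nM enzyme was preincubated with compounds for 15 min at room temperature in 50 mM Tris-HCl pH 7.5, 50 mM NaCl, 2 mM MgCl2, 1 mM DTT, 0.01% Tween-20. 50 nM THF-abasic TAMRA/BHQ-2 duplex substrate started the reaction.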

[3] = qHTS for differential inhibitors of proliferation of Plasmodium falciparum line 7G8 (AID 1815);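 also: parasite growth measured after three days of incubation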
[4] = qHTS for differential inhibitors of proliferation of Plasmodium falciparum line GB4 (AID 1816); conditions: Potency: Plasmodium falciparum GB4 proliferation inhibition;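 also: parasite growth measured after 72 h incubation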
[5] = qHTS for differential inhibitors of proliferation of Plasmodium falciparum line D10 (AID 1877);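 also: parasites grown with compound for 72 h before DNA staining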
[6] = qHTS for differential inhibitors of proliferation of Plasmodium falciparum line Dd2 (AID 1882); conditions: Potency: Plasmodium falciparum Dd2 proliferation inhibition;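 also: series mostly up to about 29 µM; compound exposure of 72 h on infected erythrocytes; nearly all actives have a fitted effect of over 65% in size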
How it was run: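 SYBR Green I DNA fluorescence read-out, ex 485/em 535 nm. Signals were normalized to 0.29 uM artemisinin and DMSO wells, then corrected using vehicle-only plates flanking each stack. Parasite growth ran 72 h in erythrocytes before lysis.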

[7] = target: Ferritin light chain (Equus caballus) (UniProt P02791); experiment: qHTS Validation Assay for Identification of Novel General Anesthetics (AID 2323); also: series mostly up to about 77 µM
How it was run: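 Competitive displacement of profluorescent 1-aminoanthracene (1-AMA, 50% saturated solution in PBS) from 10 uM horse-spleen apoferritin. Compounds incubated 10 min at room temperature; fluorescence read at 380 nm excitation/535 nm emission, normalized to free 1-AMA and complex, fitted with four-parameter Hill equation.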

[8] = target: ATP-dependent DNA helicase Q1 (Homo sapiens) (UniProt P46063); experiment: qHTS Validation Assay for Inhibitors of RecQ-Like Dna Helicase 1 (RECQ1) (AID 2353)
How it was run: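 50 nM RECQ1T1 preincubated 15 min with compound in Tris pH 8.0 buffer with MgCl2, DTT, Tween-20 and 2.5 ug/ml poly(dI-dC); started with 200 nM TAMRA/BHQ-2 forked duplex and 2 mM ATP. Unwinding read as fluorescence (525/598 nm), two reads 2 h apart.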

[9] = target: RecQ-like DNA helicase BLM (Homo sapiens) (UniProt P54132); experiment: qHTS Validation Assay for Inhibitors of Bloom's syndrome helicase (BLM) (AID 2364)
How it was run: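 BLM 50 nM in 25 mM Tris-HCl pH 8.0, 5 mM NaCl, 2 mM MgCl2, 1 mM DTT, 0.01% Tween-20, 2.5 ug/ml poly(dI-dC); 15 min cpd preinc, RT. Start: 200 nM forked DNA + 2 mM ATP (final). TAMRA read, 2 reads 2 h apart.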

[10] = Validation screen for small molecules that induce DNA re-replication in MCF 10A normal breast cells (AID 463097); also: nearly all actives have a fitted effect of over 60% in size
How it was run: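 Readout: Hoechst nuclear fluorescence intensity, 405 ex / 500-530 em, by scanning plate imager; re-replication scored as increase in nuclei with elevated DNA content. Cells exposed to compound 48 hr, 37 C, 5% CO2 beforehand.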

[11] = Quantitative high throughput screen for delayed death inhibitors of the malarial parasite plastid, 96 hour incubation (AID 488745);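 also: luciferase-expressing P. falciparum in erythrocytes at 2% hematocrit and 0.1% parasitemia; series mostly up to about 29 µM; nearly all actives have a fitted effect of over 70% in size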
How it was run: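 Growth of reporter-bearing P. falciparum in red cells is measured after 96 h with compound, covering two erythrocytic cycles. Luminescence from the integrated luciferase serves as the growth signal.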

[12] = Quantitative high throughput screen for delayed death inhibitors of the malarial parasite plastid, 48 hour incubation (AID 488752); also: nearly all actives have a fitted effect of over 65% in size
How it was run: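 One parasite generation (48 h, 37 C, 5% CO2) of luciferase-reporter P. falciparum in erythrocytes is run with test compound; decreased luminescence indicates inhibited growth.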

[13] = target: M-phase phosphoprotein 8 (Homo sapiens) (UniProt Q99549); experiment: qHTS Validation Assay for Inhibitors for MPP8 Chromodomain Interactions with Methylated Histone Tails (AID 488949);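 also: AlphaScreen signal from MPP8 chromodomain bound to biotinylated H3K9me3 peptide; top concentration of the series differs between compounds; nearly all actives have a fitted effect of over 55% in size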
How it was run: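 MPP8 (50 nM) was preincubated with biotinylated H3(1-18)K9me3 peptide (50 nM) in PBS pH 7.4, 0.01% Tween-20 for 30 min at room temperature, then with compounds for 30 min; binding was detected by AlphaScreen.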

[14] = target: Transient receptor potential cation channel subfamily V member 1 (Homo sapiens) (UniProt Q8NER1); experiment: HTS Assay for Compounds that Act as Enhancers of the Vanilloid Receptor 1 (AID 488979)
How it was run: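 TRPV1-expressing cells loaded with Fluo-8 calcium dye; compounds added and calcium influx read kinetically for 3 min (agonist phase), then capsaicin at EC20 added and read 2 min more for enhancement. Fluorescence ex 480/em 520 nm.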

[15] = target: Thyrotropin receptor (Homo sapiens) (UniProt P16473); experiment: qHTS Assay for Antagonists of the Thyroid Stimulating Hormone Receptor (AID 488980); also: series mostly up to about 58 µM
How it was run: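 HEK293 cells transfected with human TSHR, suspended in HEPES-buffered HBSS with 70 uM RO 20-1724, were treated with compounds plus TSH at EC80 (4 nM final). cAMP was measured by competitive HTRF (cryptate anti-cAMP antibody, cAMP-d2 acceptor).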

[16] = target: Galactokinase (Homo sapiens) (UniProt P51570); experiment: qHTS Validation Assay for Inhibitors of Human Galactokinase (GALK) (AID 493189)
How it was run: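 GALK (5 nM) with 35 uM ATP and 100 uM galactose in HEPES pH8.0, MgCl2, NaCl, DTT, BSA; 1 h at room temperature. Residual ATP read by Kinase-Glo Plus luminescence after 10 min.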

[17] = Validation screen for small molecules that induce DNA re-replication in SW480 colon adenocarcinoma cells (AID 504364)
How it was run: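 Cells are treated 48 hr with test compound, stained 40 min with Hoechst at 37 C, and scanned for nuclear fluorescence; compounds inducing re-replication increase nuclei with elevated intensity.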

[18] = tested on: Zika virus NS2B-NS3 protease; experiment: Primary screen GU AMC qHTS for Zika virus inhibitors (AID 1347154); also: nearly all actives have a fitted effect of over 70% in size
How it was run: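 Unlinked Zika NS2B hydrophilic domain/NS3 protease domain noncovalent complex (25 nM final) in 10 mM Tris-HCl pH 8.0, 0.01% Tween 20, with AMC peptide substrate. Fluorescence (ex 340, em 450 nm) change over 15 min, room temperature; percent inhibition fitted to 4-parameter Hill equation.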

[19] = Primary qHTS for small molecule stabilizers of the endoplasmic reticulum resident proteome: Secreted ER Calcium Modulated Protein (SERCaMP) assay (AID 1508630)
How it was run: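 GLuc-SERCaMP-expressing SH-SY5Y cells, pretreated 16 h with compound, are challenged with thapsigargin to empty ER calcium stores; after 4 h, coelenterazine is added directly to the medium and luminescence is imaged.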

Measured: Potency

Chain of Thyrotropin receptor (Homo sapiens) (P16473 whole entry, looked up): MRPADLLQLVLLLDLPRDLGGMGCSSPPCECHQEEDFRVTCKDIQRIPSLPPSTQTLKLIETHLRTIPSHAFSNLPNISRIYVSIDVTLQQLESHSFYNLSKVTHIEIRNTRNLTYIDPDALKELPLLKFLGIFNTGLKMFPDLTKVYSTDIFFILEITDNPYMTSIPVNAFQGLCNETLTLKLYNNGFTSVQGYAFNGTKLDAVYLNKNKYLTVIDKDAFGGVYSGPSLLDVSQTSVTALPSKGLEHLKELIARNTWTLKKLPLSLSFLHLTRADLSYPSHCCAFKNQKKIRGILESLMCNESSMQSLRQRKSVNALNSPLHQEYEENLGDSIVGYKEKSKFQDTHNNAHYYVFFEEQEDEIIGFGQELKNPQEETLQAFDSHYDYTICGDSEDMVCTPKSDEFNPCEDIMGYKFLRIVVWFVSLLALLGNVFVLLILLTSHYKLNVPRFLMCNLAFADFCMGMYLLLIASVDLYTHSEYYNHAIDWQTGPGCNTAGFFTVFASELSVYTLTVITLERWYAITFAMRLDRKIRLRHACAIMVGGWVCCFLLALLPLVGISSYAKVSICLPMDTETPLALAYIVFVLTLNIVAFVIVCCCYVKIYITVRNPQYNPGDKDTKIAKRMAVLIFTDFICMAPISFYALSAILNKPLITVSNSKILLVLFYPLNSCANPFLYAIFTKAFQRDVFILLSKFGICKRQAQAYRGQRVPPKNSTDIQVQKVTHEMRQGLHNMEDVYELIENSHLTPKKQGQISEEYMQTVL
Chain of Ferritin light chain (Equus caballus) (P02791 2-175 limits assumed): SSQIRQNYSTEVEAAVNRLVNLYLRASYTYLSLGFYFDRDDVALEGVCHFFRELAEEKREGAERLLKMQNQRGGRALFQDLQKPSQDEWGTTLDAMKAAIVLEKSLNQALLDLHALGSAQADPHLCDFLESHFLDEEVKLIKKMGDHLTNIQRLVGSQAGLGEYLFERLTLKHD
Chain of M-phase phosphoprotein 8 (Homo sapiens) (Q99549 whole entry, looked up): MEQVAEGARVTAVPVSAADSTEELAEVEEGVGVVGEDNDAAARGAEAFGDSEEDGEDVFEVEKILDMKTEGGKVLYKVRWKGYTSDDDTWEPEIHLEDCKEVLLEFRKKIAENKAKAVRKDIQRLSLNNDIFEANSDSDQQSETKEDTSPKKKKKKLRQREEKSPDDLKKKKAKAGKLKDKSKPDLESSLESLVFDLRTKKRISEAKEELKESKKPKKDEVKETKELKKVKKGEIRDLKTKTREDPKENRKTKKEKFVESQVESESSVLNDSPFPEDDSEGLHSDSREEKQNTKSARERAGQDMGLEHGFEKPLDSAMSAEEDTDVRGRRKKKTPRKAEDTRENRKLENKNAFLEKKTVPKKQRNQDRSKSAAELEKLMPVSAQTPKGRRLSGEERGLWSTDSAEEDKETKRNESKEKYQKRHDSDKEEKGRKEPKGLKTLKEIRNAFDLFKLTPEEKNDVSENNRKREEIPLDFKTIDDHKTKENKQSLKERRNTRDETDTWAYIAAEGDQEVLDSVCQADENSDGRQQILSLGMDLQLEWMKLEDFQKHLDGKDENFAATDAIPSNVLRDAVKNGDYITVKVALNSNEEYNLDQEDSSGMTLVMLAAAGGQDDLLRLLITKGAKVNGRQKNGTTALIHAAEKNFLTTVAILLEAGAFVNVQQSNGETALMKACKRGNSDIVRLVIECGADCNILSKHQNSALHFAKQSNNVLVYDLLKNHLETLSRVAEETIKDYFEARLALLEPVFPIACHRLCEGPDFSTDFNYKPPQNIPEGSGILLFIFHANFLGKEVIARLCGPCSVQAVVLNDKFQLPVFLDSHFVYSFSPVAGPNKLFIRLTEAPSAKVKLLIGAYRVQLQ
Chain of RecQ-like DNA helicase BLM (Homo sapiens) (P54132 whole entry, looked up): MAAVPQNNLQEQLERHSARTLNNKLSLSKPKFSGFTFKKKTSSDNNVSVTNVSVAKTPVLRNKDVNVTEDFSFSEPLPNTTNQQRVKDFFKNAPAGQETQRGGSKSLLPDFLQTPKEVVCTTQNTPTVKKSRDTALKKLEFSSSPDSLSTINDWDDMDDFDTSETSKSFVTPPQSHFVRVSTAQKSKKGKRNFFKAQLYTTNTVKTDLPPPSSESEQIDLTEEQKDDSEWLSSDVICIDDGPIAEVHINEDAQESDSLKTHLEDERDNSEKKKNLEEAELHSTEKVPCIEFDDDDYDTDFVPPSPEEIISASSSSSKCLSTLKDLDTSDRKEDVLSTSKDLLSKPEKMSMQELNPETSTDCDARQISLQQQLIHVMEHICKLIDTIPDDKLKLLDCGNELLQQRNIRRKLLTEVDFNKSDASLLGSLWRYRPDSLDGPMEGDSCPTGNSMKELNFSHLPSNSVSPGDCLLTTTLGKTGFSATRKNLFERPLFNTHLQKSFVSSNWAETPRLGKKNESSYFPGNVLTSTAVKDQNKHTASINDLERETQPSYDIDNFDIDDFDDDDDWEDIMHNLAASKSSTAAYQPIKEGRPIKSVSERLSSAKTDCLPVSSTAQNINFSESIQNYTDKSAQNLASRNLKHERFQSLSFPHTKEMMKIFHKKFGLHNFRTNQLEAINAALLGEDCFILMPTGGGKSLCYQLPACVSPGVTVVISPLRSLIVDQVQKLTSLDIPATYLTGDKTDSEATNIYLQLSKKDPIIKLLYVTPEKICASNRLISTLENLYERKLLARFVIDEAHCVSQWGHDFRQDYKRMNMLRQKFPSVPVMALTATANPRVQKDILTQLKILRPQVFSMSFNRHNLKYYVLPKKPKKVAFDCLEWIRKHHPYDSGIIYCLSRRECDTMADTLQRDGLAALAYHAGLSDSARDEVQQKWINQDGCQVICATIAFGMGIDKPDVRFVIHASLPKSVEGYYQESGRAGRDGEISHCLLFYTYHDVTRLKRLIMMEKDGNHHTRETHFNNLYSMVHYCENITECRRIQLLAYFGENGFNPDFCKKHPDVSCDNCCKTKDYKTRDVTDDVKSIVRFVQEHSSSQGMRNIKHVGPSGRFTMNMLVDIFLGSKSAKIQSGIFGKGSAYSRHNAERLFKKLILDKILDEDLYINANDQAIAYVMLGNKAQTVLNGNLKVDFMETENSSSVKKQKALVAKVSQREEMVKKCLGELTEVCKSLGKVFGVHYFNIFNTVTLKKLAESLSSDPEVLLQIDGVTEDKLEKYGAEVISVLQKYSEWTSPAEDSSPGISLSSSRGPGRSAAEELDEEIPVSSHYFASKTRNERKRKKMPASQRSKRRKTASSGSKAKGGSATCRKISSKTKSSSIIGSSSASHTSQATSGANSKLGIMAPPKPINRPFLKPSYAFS
Chain of Transient receptor potential cation channel subfamily V member 1 (Homo sapiens) (Q8NER1 whole entry, looked up): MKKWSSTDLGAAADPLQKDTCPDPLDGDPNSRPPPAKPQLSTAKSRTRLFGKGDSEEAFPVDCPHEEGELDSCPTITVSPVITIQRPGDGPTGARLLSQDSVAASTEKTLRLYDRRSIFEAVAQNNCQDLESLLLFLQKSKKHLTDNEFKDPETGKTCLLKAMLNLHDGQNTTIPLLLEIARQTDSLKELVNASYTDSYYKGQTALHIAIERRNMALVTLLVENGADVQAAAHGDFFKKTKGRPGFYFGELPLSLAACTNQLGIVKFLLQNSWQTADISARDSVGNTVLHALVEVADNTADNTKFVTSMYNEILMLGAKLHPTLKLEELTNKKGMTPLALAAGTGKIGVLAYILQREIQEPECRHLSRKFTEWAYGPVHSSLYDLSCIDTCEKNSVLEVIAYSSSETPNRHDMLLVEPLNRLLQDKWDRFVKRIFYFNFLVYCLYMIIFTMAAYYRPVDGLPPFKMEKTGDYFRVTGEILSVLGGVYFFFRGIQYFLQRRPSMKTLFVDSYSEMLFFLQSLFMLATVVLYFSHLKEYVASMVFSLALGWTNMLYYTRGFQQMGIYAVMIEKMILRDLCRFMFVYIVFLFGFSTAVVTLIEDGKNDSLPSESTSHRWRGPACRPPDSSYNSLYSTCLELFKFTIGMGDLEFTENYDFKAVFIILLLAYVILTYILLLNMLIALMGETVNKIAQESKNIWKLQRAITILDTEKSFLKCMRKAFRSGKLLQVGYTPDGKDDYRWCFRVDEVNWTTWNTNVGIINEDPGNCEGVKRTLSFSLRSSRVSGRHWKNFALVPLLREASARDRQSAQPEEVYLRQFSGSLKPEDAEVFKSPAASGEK
Chain of ATP-dependent DNA helicase Q1 (Homo sapiens) (P46063 whole entry, looked up): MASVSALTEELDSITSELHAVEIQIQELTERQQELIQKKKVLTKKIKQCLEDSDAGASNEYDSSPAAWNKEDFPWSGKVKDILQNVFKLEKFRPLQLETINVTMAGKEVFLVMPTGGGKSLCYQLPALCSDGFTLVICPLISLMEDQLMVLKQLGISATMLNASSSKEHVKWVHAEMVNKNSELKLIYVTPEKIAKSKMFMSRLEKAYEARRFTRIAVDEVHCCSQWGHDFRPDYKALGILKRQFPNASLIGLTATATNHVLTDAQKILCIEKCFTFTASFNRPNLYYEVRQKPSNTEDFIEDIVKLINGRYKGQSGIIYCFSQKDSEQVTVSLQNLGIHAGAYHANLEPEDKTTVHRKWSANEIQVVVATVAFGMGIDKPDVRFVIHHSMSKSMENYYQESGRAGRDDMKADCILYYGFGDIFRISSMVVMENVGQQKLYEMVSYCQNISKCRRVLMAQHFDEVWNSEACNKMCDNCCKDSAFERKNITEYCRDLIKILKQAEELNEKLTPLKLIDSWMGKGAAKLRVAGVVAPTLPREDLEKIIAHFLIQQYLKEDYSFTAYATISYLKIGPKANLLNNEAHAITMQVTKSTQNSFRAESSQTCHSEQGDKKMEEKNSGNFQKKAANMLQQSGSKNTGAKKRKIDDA

Cn1cnc2c(NC3CCCC3)ncnc21
inactive: all assays above
